According to PubChem BioAssay AID1117319 (Southern Research Institute, 2015):
“And” between values parts separate entries of the source, which are not always exact repeats. Equal entries are not always repeated. Out of some 260,000 compounds screened, about 1,500 (0.58%) were called active. Another 5% or so got no clear call; they are omitted.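 Rule for the calls: active = inhibition above a set limit at one or more doses, reproduced on every date tested; inconclusive = results disagree between test dates, or hit never tested in dose response; inactive = the rest.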 The list is a sample of the results. Potency and affinity values are given separately.

Each compound was assayed against Virion infectivity factor (Human immunodeficiency virus type 1 group M subtype B (isolate BH10)) + Virion infectivity factor (Human immunodeficiency virus type 1 group M subtype B (isolate BRU/LAI)) + Virion infectivity factor (Human immunodeficiency virus type 1 group M subtype B (isolate PCV12)) + Virion infectivity factor (Human immunodeficiency virus type 1 group M subtype B (isolate HXB2)) + DNA dC->dU-editing enzyme APOBEC-3G (Homo sapiens) (UniProt P69720+P69721+P69722+P69723+Q9HC16) (assay: inhibitors of Vif binding to APOBEC3G peptide, primary screen, biochemical, TR-FRET, GST-Vif 1-94, biotin-A3G peptide, dose response retest (AID 1117319;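 note: Vif residues 1-94 fused to GST binding biotinylated APOBEC3G peptide 110-148; 0% = full assay without inhibitor and 100% = GST in place of GST-Vif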)). Conditions: stronger effect = higher value.

inhibition, inactive:
O=c1cc(NCCc2ccccc2)c2ccccc2o1 -9.21%
Cc1ccc(OCCNC(=O)CNC(=O)c2ccccc2Cl)cc1 -0.63%
Cc1cc(C)c(S(=O)(=O)N2CCCC(C(=O)NCCC3=CCCCC3)C2)c(C)c1 (centres undefined) 9.17%
O=C(N=C1SC2CS(=O)(=O)CC2N1Cc1ccccc1)C1CC1 (centres undefined) -2.49%
COc1ccc(CNc2nc(NCc3ccc(OC)c(OC)c3)n(C(=O)c3cccs3)n2)cc1OC 13.3%
COc1ccc(CN2CCNC(=O)C2CC(=O)N(Cc2nccn2C)C(C)C)c(OC)c1 (centres undefined) -0.6%
CC(C)N(Cc1nccn1C)C(=O)CC1C(=O)NCCN1Cc1ccc(F)c(F)c1 (centres undefined) -8.55%
Cc1ccc(SCCOCCN2CCc3ccccc3C2)cc1 -8.65%
C/C(Cl)=C/Cc1c(C)[nH]c2ccc(C)cc2c1=O -1.26%
COc1ccc(C(=O)N(C)C(C)c2nccs2)cc1OC1CCN(C(C)=O)CC1 (centres undefined) -6.6%
CC1(C)CC2(CC(c3ccccc3F)c3cc(Cl)c(O)cc3O2)NC(=S)N1 (centres undefined) 0.09%
CC1(C)CC2(CC(c3ccccc3)c3ccc(O)cc3O2)NC(=S)N1 (centres undefined) 0.62%
Cc1cc(C)c(C(=O)NC2CC(C)(C)Cc3c2cnn3-c2ccccc2)o1 (centres undefined) 1.78%
O=[N+]([O-])c1ccc(/C=N/Nc2nc(N3CCCCCC3)nc(N3CCCCCC3)n2)o1 10.1%
O=[N+]([O-])c1ccc(-c2ccc(/C=N/Nc3nc(N4CCCC4)nc(N4CCCC4)n3)o2)cc1 -1.43%
COC(=O)C1=C(CS(=O)(=O)c2ccc(Cl)cc2)NC(=O)NC1c1ccc(O)cc1 (centres undefined) 9.59%
CC(C)N(C(=O)CSc1nnc(-c2cc3ccccc3cc2O)n1Cc1ccco1)C(C)C 9.68%
CC(=O)c1cccc(NC(=O)c2ccoc2C)c1 7.62%
CC1(C)N=C(c2ccccc2)C(=O)N1 1.67%
CC(C)[C@H](NC(=O)c1ccco1)C(=O)OCC(=O)c1ccc2c(c1)NC(=O)CO2 30.8%
COc1cc(C(=O)NNC(=S)NC(=O)c2ccc(F)cc2)cc(OC)c1OC 13.5%
CCN(CC)CCn1c2ccccc2c2nc3ccccc3nc21 -1.16%
CCc1cc2c(=O)c(-c3nc4ccccc4n3C)c(C)oc2c(CN(CC)CC)c1O -0.78%
CC1=CN2C(=N)/C(=C/c3ccc(Sc4ccc(C)cc4)o3)C(=O)N=C2S1 -0.88%
CC1=CN2C(=N)/C(=C/c3ccco3)C(=O)N=C2S1 14.9%
O=C(Nc1cccc2c1[nH]c1ccccc12)C(F)(F)F -2.08%
COc1ccc2c([N+](=O)[O-])c(Cl)[nH]c2c1 21.2%
COc1cc2[nH]c3c(Cl)ncnc3c2cc1OC -0.29%
COc1ccc(C)cc1S(=O)(=O)NCC(c1ccco1)N1CCc2ccccc2C1 (centres undefined) -3.21%
N#CC1=C(N)OC2=C(C(=O)CC(c3ccco3)C2)C1c1ccc(OCc2c(F)cccc2Cl)cc1 (centres undefined) 13.6% and 14.7%
COc1cccc(C2C(C#N)=C(N)OC3=C2C(=O)CCC3)c1OC(=O)c1ccco1 (centres undefined) 22.1%
Cc1ccc(NC(=O)C(C)Sc2nc(-c3ccccc3)cc(=O)[nH]2)cc1 (centres undefined) -0.75%
O=C1C=C(c2ccccc2)C(c2ccccc2)C1 (centres undefined) 0.24%
COc1ccc(N2CCN(C(=O)COc3ccc4ccccc4c3)CC2)cc1 2.55%
Cc1onc(-c2ccccc2Cl)c1C(=O)N1CCN(c2ccccc2)CC1 -3.16%
Cc1onc(-c2ccccc2Cl)c1C(=O)N1CCCC1 -6.38%
COc1ccc(C(=O)N2CCN(c3cccc(Cl)c3)CC2)cc1 -2.36%
O=C(COc1ccccc1)N1CCN(c2ccccc2)CC1 10.3%
COc1ccc(N2CCN(C(=O)c3ccc(C)cc3Cl)CC2)cc1 6.52%
COc1ccc(N2CCN(C(=O)COC(=O)c3c(-c4ccccc4)noc3C)CC2)cc1 -5.58%
COc1ccc(S(=O)(=O)N2CCN(C(=O)c3c(-c4ccccc4)noc3C)CC2)cc1 0.45%
CCS(=O)(=O)N1CCC(C(=O)NC2CCCCCCC2)CC1 1.17%
Cc1cc(C(=O)N2CCN(S(=O)(=O)c3ccc(C)c(C)c3)CC2)no1 3.5%
COc1ccc(C)cc1NC(=O)c1cnc2scc(C)n2c1=O -5.79%
COc1ccc2cc(C3CC(c4cccs4)=NN3S(C)(=O)=O)c(Cl)nc2c1 (centres undefined) -0.38%
COc1ccc2[nH]c(C(=O)NCc3ccccc3)c(C)c2c1 1.63%
Cc1ccc(NS(=O)(=O)c2csc(C(N)=O)c2)cc1C -5.43%
CN(CC(=O)NCCc1ccc(S(N)(=O)=O)cc1)Cc1ccc(Cl)cc1Cl 4.74%
Cc1cc([N+](=O)[O-])nn1CC(=O)N1CCc2ccccc2C1 -2.29%
Cc1ccc(C)c(NC(=O)CN(C)C(=O)Cc2coc3cc(C)c(C)cc23)c1 0.3%
O=C(COC(=O)c1cnccn1)Nc1cc(S(=O)(=O)N2CCOCC2)ccc1Cl -11.1%
c1ccc(Nc2c(-c3ccco3)nc3ccccn23)cc1 -2.7%
COc1cc(-c2nc3ccccn3c2/N=C/c2cc(OC)c(O)cc2Cl)ccc1O 22.2%
CN(C)c1ccc(-c2nc3ccccn3c2/N=C/c2ccc(Br)cc2)cc1 6.4%
O=[N+]([O-])c1ccc(-c2ccc(C=Nc3cccc4ccccc34)o2)cc1 3.05%
O=[N+]([O-])c1cc(-c2ccc(/C=N/n3cnnc3)o2)ccc1Cl 6.34%
Cc1cc([N+](=O)[O-])c(C)cc1-c1ccc(/C=N/n2cnnc2)o1 1.64%
Cc1ccc(Nc2c(-c3ccco3)nc3ccccn23)cc1 12%
O=[N+]([O-])c1ccc(-c2ccc(/C=N/c3c(-c4ccco4)nc4ccccn34)o2)cc1 7.55%
